Here are results for 40 molecules from PubChem BioAssay (EPA / NIEHS).

Results filed as inconclusive are left out. The source made the active and inactive calls. Rule for the calls: active = hit-call score of the fitted dose curve at least 0.9, where 1 is the maximum; inconclusive = response in the unintended direction; inactive = score below 0.9.

This experiment in a line: Tanguay_ZF_120hpf_PFIN_legacy: (Legacy) Oregon State University Tanguay Lab 120 Hour Post-fertilization zebrafish Assay for Pectoral Fin Malformation (AID 2283648).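 Note: each larva judged yes or no for fin defect by brightfield with dead larvae skipped.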 The procedure: Tanguay_ZF_120hpf_legacy is a whole embryo, multiplexed endpoint assay using zebrafish larvae exposed for 120 hours post fertilization on a 96-well plate.Tanguay_ZF_120hpf_PFIN_legacy is one of one assay component(s) measured or calculated from the Tanguay_ZF_120hpf_legacy assay. It is designed to make measurements of zebrafish development as detected with brightfield microscopy of developing zebrafish embryos.Data from the assay component Tanguay_ZF_120hpf_PFIN_legacy was analyzed into 1 assay endpoints. This assay endpoint, Tanguay_ZF_120hpf_PFIN_legacy, was analyzed in the positive analysis fitting direction relative to DMSO as the negative control and baseline of activity. Using a type of morphology reporter, gain-of-signal activity can be used to understand changes in developmentals as they relate to the whole embryo. To generalize the intended target to other relatable targets, this assay endpoint is annotated to the zebrafish development intended target family, where the subfamily is pectoral fin morphogenesis.
Zebrafish husbandry: Tropical 5D wild-type adult zebrafish were housed in at an approximate density of 1000 per 100 gallon tank at the Sinnhuber Aquatic Research Laboratory, Oregon State University, Corvallis, OR. Each tank was kept at standard laboratory conditions of 28C on a 14-h light/10-h dark photoperiod in fish water consisting of reverse osmosis water supplemented with a commercially available salt (Instant Ocean). Spawning funnels were placed into the tanks the night prior, and embryos were collected and staged. To increase bioavailability, the chorion was enzymatically removed using pronase (63.6mg/ml, >/= 3.5U/mg, Sigma-Aldrich: P5147) at 4 hours post fertilization (hpf) using a custom automated dechorionator.Chemical exposures: Six hpf dechorionated embryos were placed 1 embryo per well in a 96-well plate prefilled with 90 ul of EM using automated embryo placement systems (AEPS). Ten microliters of each row of dilution plate 2 was added to 2 exposure plates. The final DMSO concentration used was 0.64% (vol/vol). Thirty-two embryos were also exposed to 5uM trimethyltin chloride (positive control). Plates were sealed to prevent evaporation and foil covered to reduce light exposure and kept in a 28C incubator. Embryos were statically exposed until 120 hpf. At 24 hpf, embryos were assessed for photomotor response using a custom photomotor response analysis tool (PRAT) and for developmental toxicity endpoints (MO24: mortality at 24 hpf, DP: developmental progression, SM: spontaneous movement, and NC: notochord distortion). At 120 hpf, locomotor activity was measured using Viewpoint Zebralab and assessed for 18 endpoints. Zebrafish acquisition and analysis program (ZAAP), a custom program designed to inventory, acquire, and manage zebrafish data, was used to collect developmental endpoints as either present or absent (i.e., binary responses were recorded). If mortality occurred for an embryo (at either 24 or 120 hpf), the non-mortality endpoints were not measured.
As a reminder, the AC50 is the concentration giving half of the maximal activity seen. Turning to `CC1=C2C[C@H]3[C@@H](CC=C4C[C@@H](O)CC[C@@]43C)[C@@H]2CC[C@]12O[C@@H]1C[C@H](C)CN[C@H]1[C@H]2C`, the AC50 was 21.8 µM (active). Regarding `Cc1ccccc1[N+](=O)[O-]`, the molecule was called inactive.

On to `COS(=O)(=O)OC`, for which the result was inactive.

Turning to `c1ccc(-c2ccccc2)cc1`, the molecule was classed as inactive. Same read-out and setting: with `CCCN(CCC)N=O` the entry was “inactive”.

On to `ClC(Cl)=C(c1ccc(Cl)cc1)c1ccc(Cl)cc1`, for which the result was inactive. Regarding `O=C(O)C(F)(F)C(F)(F)C(F)(F)C(F)(F)C(F)(F)F`, the outcome was inactive. The same measure, in the same setting: with `CCOCCOC(C)=O` the entry was “inactive”. On the same count and under the same terms, the value for `C1CC2OC2CC1C1CO1` (stereo not given) was “inactive”.

With `Cc1cccc([N+](=O)[O-])c1`, the molecule was classed as inactive. On the same count and under the same terms, the value for `CC#Cc1cc(C)nc(Nc2ccccc2)n1` was “inactive”; that for `Cc1cc(O)ccc1Cl` was “inactive”; that for `CC(C)(O)C(=O)Nc1ccc([N+](=O)[O-])c(C(F)(F)F)c1` was “inactive”. The same measure, in the same setting: with `N#Cc1ccc(N(CC(N)=O)CC(F)(F)F)cc1C(F)(F)F` the entry was “inactive”.

For the molecule `Nc1ccc(-c2ccc(N)cc2)cc1`, the molecule was classed as inactive.

Consider `CCCCCCCCOC(=O)c1ccccc1C(=O)OCCCCCCCC`, for which the call was inactive. Still for that read-out and setting: the value for `O=NN(c1ccccc1)c1ccccc1` was “inactive”; that for `CCNc1nc(NC(C)C)nc(SC)n1` was “inactive”.

As for `CC(c1ccc(O)cc1)(c1ccc(O)cc1)c1ccc(O)cc1`, the call was inactive. `O=C(N[C@H]1CN2CCC1CC2)c1cc2ccoc2cn1`: the molecule was called inactive. Take `CCC(C)(CC)c1cc(NC(=O)c2c(OC)cccc2OC)on1`: the outcome was inactive. With `O=C(NC(=O)c1c(F)cccc1F)Nc1cc(Cl)c(OC(F)(F)C(F)F)c(Cl)c1`, the call was inactive.

`Oc1c(Cl)c(Cl)c(Cl)c(Cl)c1Cl`: the molecule was classed as inactive. Still for that read-out and setting: with `Oc1ccc(Cl)cc1Cl` the entry was “inactive”.

Take `O=S(=O)(O)C(F)(F)C(F)(F)C(F)(F)C(F)(F)C(F)(F)C(F)(F)F`: the call was inactive. As to `CCCCCCCCCC[N+](C)(C)CCCCCCCCCC`, the molecule was called inactive. `Cc1cc2c3c(c1)C(c1ccccc1)=N[C@@H](NC(=O)c1ccncc1)C(=O)N3CC2`: the result was inactive. Regarding `CCC(C)(c1ccc(O)cc1)c1ccc(O)cc1`, the AC50 was 44.7 µM (active). `ClC1=C(Cl)[C@]2(Cl)[C@@H]3[C@@H](Cl)[C@H]4O[C@H]4[C@@H]3C1(Cl)C2(Cl)Cl`: the molecule was called inactive.

Consider `O=C(O)C(F)(F)C(F)(F)C(F)(F)C(F)(F)C(F)(F)C(F)(F)C(F)(F)C(F)(F)F`, for which the molecule was called inactive. Take `Nn1cnnc1`: the call was inactive. Still for that read-out and setting: the value for `ClC1=C(Cl)[C@]2(Cl)[C@@H]3[C@H]4C[C@H]([C@@H]5O[C@H]45)[C@@H]3[C@@]1(Cl)C2(Cl)Cl` was “inactive”; that for `C=CC(=O)NCNC(=O)C=C` was “inactive”; that for `CCSC(=O)N(CC)C1CCCCC1` was “inactive”. Still for that read-out and setting: with `Cc1ccc(O)c(C)c1` the entry was “inactive”; with `Cc1ccccc1O`, “inactive”.

For `NS(=O)(=O)C(F)(F)C(F)(F)C(F)(F)C(F)(F)C(F)(F)C(F)(F)C(F)(F)C(F)(F)F`, the molecule was classed as inactive.

`CCCCCCOC(=O)c1ccccc1C(=O)OCCCCCC`: the molecule was called inactive. For `Clc1ccc(C(c2ccccc2Cl)C(Cl)(Cl)Cl)cc1` (stereo not given), the molecule was called inactive. Still for that read-out and setting: with `CCOP(=S)(OCC)SCSC(C)(C)C` the entry was “inactive”.
